From PubChem BioAssay AID1345083 (National Center for Advancing Translational Sciences (NCATS), 2018)
In all, about 94,000 compounds went through this assay and about 6,200 (6.6%) were called active. Another 31% or so got no clear call; they are omitted. What follows is part of a selection rich in actives, with near analogues and random picks from the rest. A number with no mark means an inactive call. Calls come from the whole dose curve; as a rule, active = well fitted inhibition curve with a large enough effect; inconclusive = small, poorly fitted or top-dose-only effect; inactive = flat fitted curve, though single readings scatter.

test: Cytotoxic Profiling in HEK 293 Cell Line of Diverse Libraries Using Quantitative High-Throughput Screening; conditions: HEK 293 viability, ATP luminescence (CellTiter-Glo), 48-72 h; series mostly up to 115 µM; activity change, negative = cytotoxicity: at the top concentration; note: nearly all actives have a fitted effect of over 60% in size
Description: Cell-based phenotypic screening is a commonly used approach to discover biological pathways, novel drug targets, chemical probes and high-quality hit-to-lead molecules. Many hits identified from high-throughput screening campaign are ruled out through a series of follow-up potency, selectivity/specificity, and cytotoxicity assays. Prioritization of molecules with little or no cytotoxicity for a more in-depth downstream evaluation influence the future direction of projects, so cytotoxicity profiling of the screening libraries at early stage is essential for increasing the likelihood of candidate success. In this study, we analyzed results from a cell-based cytotoxicity screening campaign, comprising nearly 10,000 compounds in NCATS annotated libraries, and over 100,000 compounds in a diversity library, evaluated in four normal cell lines (HEK 293, NIH 3T3, CRL-7250 and HaCat) and a cancer cell line (KB 3-1, a HeLa subline) with overall screening outcomes, hit rates, pan-activity and selectivity. For the annotated library, we also examined the primary targets and mechanistic pathways regularly associated with cell death. To our knowledge, this is the first study to use high-throughput screening to profile large libraries for cytotoxicity assessment in both normal and cancer cell lines. In summary, the results generated here constitutes a valuable resource for the scientific community and provides insight on identifying cytotoxic compounds with particular mechanisms of action, and prioritizing compounds with suitable cytotoxicity profile for further evaluation.
HEK 293 cells were seeded into white 1536-well plates using a Multidrop Combi peristaltic dispenser (ThermoFisher, Waltham, MA) at a density of 250 cells/well in 5 uL of medium respectively. A pintool (Kalypsys) was used to transfer 23 nL of compound solution to the 1536-well assay plates. After 48 or 72 hr incubation at 37 degree Celsius, 5% CO2 and 95% humidity, 2.5 uL of CellTiter-Glo (Promega) was dispensed into each well using a dispenser (Aspect Automation, St. Paul, MN) with solenoid valves (Lee Valves, Westbrook CT). Plates were left at room temperature for 10 min before imaging the ATP-coupled luminescence using a ViewLux microplate imager (PerkinElmer, Waltham, MA).
% is set by controls: 0 for no effect and ±100 for the full control effect; potency is the fitted concentration of half-maximal effect.

SMILES	activity change, negative = cytotoxicity	Potency	outcome
O=C(NCc1nnc2ccccn12)C1NCCc2[nH]cnc21 (configuration not stated)	0.78%		
O=C(NCc1c[nH]c2ncccc12)c1ccccn1	-22.3% [at 172 µM]		
CCN1CC2(CCN(C(=O)[C@H]3Cc4ccccc4CN3)CC2)CC1=O	-15%		
COCCNC(=O)c1cnc2n[nH]c(-c3ccccc3OC)c2n1	-20.1% [at 172 µM]		
Cc1cccc(OCC(=O)N2CCCC(n3cc(-c4noc(C)n4)nn3)C2)c1 (configuration not stated)	-2.11%		
Cc1cc(Cl)ccc1-c1ccc(CN)cc1		31.6 µM (active)	
O=C1CCN(Cc2ccncc2)CCCC(C(=O)Nc2cccc(F)c2)CCN1 (configuration not stated)	-1.43%		
CNC(=O)c1cc(C)nc2onc(C3CCN(C(=O)c4ccc(C(F)(F)F)cc4)C3)c12 (configuration not stated)	-23.2%		
COc1ccc(OC)c(NC(=O)C2CCN(c3cc(C(F)(F)F)ncn3)CC2)c1	-13.9%		
COc1cc(-c2ccccc2C#N)cc(OC)c1OC			inactive
O=C(c1ccc(C(F)(F)F)cc1)N1CCC2(C1)C(=NC1CCCC1)NC(=O)N2c1cccnc1 (configuration not stated)	4.18%		
COc1ccc(C(=O)N2CCCC2C(=O)N2CCCC2c2nc3ccncc3[nH]2)cc1 (configuration not stated)			inactive
COC[C@@H]1CN(C(=O)c2ccc3ncccc3c2)C[C@H]1c1nc(C)no1	-0.388%		
COc1ccc(-c2nc(C(C)C)nc3c2CCN(C(=O)Cc2ccccn2)CC3)cc1	-14.6%		
O=C(c1cccc(N2CCNC2=O)c1)N1CC(=O)N(C2CCCCC2)CC(OCc2ccccc2)C1 (configuration not stated)	21.7%		
O=C(NCCn1cccc1-c1nc(-c2ccc3c(c2)OCO3)no1)c1cccc(F)c1	-25.2%		
O=C1Nc2ccccc2CC12CCN(CC1CC1)C2 (configuration not stated)			inactive
COc1ccccc1C(=O)N1CCN(c2cc(C(F)(F)F)ncn2)CC1			inactive
CN(C)C1(CC2CC2)CCN(C(=O)c2ccsc2)CC1	1.08%		
Cc1noc(C)c1[S+](=O)([O-])N1CCC(C(=O)N2CCC(c3nc4ccncc4[nH]3)C2)CC1 (configuration not stated)	-0.958%		
C=CCNC(=O)C(NC(=O)c1cccc(OC)c1)C1CCN(C(=O)c2ccccc2F)CC1 (configuration not stated)	-9.02%		
O=C(NCc1cccnc1)c1cn2cc(-c3cccc(C(F)(F)F)c3)sc2n1		28.2 µM (active)	
CN1CCC(N2CCC[C@H]2c2nc(-c3ccc(OC4CCCCC4)nc3)no2)CC1		28.2 µM (active)	
CC(=O)NC1CN(c2ccnc3ccnn23)C1	-10.6% [at 172 µM]		
O=C(c1ccoc1)N1CCC(Oc2ncccc2C(=O)N2CCOCC2)C1 (configuration not stated)	2.21%		
COc1ccc(-c2ccnc(-c3nnc(C)n3C3CCN(C)CC3)c2)cc1OC			inactive

SMILES	activity change, negative = cytotoxicity	Potency	outcome
Cc1cc2ncc(C(=O)NCc3cccnc3)cn2n1			inactive [at 172 µM]
Cn1ncc2c(C(=O)N3CCN(c4ncccn4)CC3)cc(-c3ccc(C(F)(F)F)cc3)nc21		50.1 µM (active)	
CN(C)CCNC(=O)C(C)(C)Oc1nn(Cc2cccc(Cl)c2)c2ccccc12		31.6 µM (active)	
CCCNC(=O)NC1CCN(C(=O)N2CC3CC(C2)[C@H]2CCCC(=O)N2C3)CC1 (some centres not stated)	1.71%		
O=S(=O)(c1ccccc1)N1CCC(F)(c2nc(Cc3ccccc3)no2)CC1		44.7 µM (active)	
COC(=O)[C@@H]1Cc2c([nH]c3ccccc23)[C@H]2C[C@H](NCCNC(C)=O)C[C@@H](c3ccc(C)cc3)N21		25.1 µM (active)	
CC1(C(=O)NCc2ccc3c(c2)OCO3)CCc2cnc(NCc3ccccc3)nc21 (configuration not stated)		70.8 µM (active)	
CC(=O)N1CCC([C@@H]2CN(Cc3cc(F)c(F)cc3F)C[C@H]2CO)CC1	-4.04%		
CC(C)CC(=O)NCC1Cn2cccc2CN1Cc1ccccc1 (configuration not stated)	-15.5%		
CCCCN1C(=O)C(CC(=O)N2CCCCC2)Sc2ncccc21 (configuration not stated)	-19.9%		
NC(=O)c1ccc(OC2CCN(C(=O)c3ccc(F)cc3)CC2)nc1	-29.6%		
O=C(c1cccc(Cl)c1)N1CCC(C(=O)N2CCCC(c3nc4ccncc4[nH]3)C2)CC1 (configuration not stated)	1.44%		
CC(C)C1=NOC2(CCN(C3CCCCC3)CC2)C1			inactive
COc1ccc(CN2CCc3ncc(C(=O)Nc4ccccc4C)n3CC2)cn1			inactive [at 172 µM]
COc1cccc(Nc2n[nH]c(C(O)c3cccc(C(F)(F)F)c3)n2)c1 (configuration not stated)		79.4 µM (active)	
CCCOCCCNC(=O)c1c(C)noc1-c1ccccc1Cl			inactive
CCOCC(=O)N1CC(c2nc(CCOc3cccc(C)c3)no2)C1	-25.3%		
Cc1ccc(C2Cn3cnc(C(=O)N4CCC(C(=O)NCCC(C)C)CC4)c3CO2)cc1 (configuration not stated)			inactive
CN1Cc2ccc(CN(C)C(=O)C3CCN(Cc4ccco4)CC3)cc2C1	-4.77%		
O=c1c2nc(OCc3ccc(-n4cccn4)cc3)ccc2ncn1Cc1ccccc1		28.2 µM (active)	
Cc1noc(C)c1[S+](=O)([O-])NC1CCN(Cc2ccc(-c3ccsc3)cc2)C1 (configuration not stated)		39.8 µM (active)	
CNC(=O)c1cc(C2CC2)nc2onc(C3CCN(C(=O)Nc4ccccc4)C3)c12 (configuration not stated)	-12.7%		
CN1C(=O)[C@H]2CN(Cc3ccccc3Cl)C[C@H]2C1=O	-5.39%		
COC(=O)[C@@H]1Cc2ncn(Cc3ccc(Cl)cc3)c2CN1S(=O)(=O)c1ccc(C(C)=O)cc1	-1.59%		
CC1(C)[C@H](Cc2cc(-c3ccccc3)on2)C[C@@H]1NCC1CC1		100 µM (active)	
CCC(CC)N1CCN(C(=O)c2ccc3c(c2)N(S(C)(=O)=O)CC3)CC1	-6.68%		
